ChEMBL document CHEMBL3433997, “St. Jude Leishmania screening dataset” (2016)

Tests used:
Assay type in all cases: functional
[1] = target: Solute carrier family 2, facilitated glucose transporter member 1 (Homo sapiens) (UniProt P11166); experiment: ST_JUDE_LEISH: Cytotoxicity at 2uM final concentration against transgenic Leishmania Mexicana promastigotes LmGLUT1 that are glucose transport deficient and complemented with the human glucose transporter GLUT1. Activity is measured by DNA content using SYBR green in vitro
[2] = target: Hexose transporter 1 (Plasmodium falciparum) (UniProt O97467); experiment: ST_JUDE_LEISH: Cytotoxicity at 2uM final concentration against transgenic Leishmania Mexicana promastigotes LmPfHT that are glucose transport deficient and complemented with the Plasmodium falciparum hexose transporter. Activity is measured by DNA content using SYBR green in vitro
[3] = target: Glucose transporter (Leishmania mexicana) (UniProt O61059); experiment: ST_JUDE_LEISH: Cytotoxicity at 2uM final concentration against transgenic Leishmania Mexicana promastigotes LmGT2 that are glucose transport deficient and complemented with the L. Mexicana glucose transporter 2. Activity is measured by DNA content using SYBR green in vitro

Sequence of Solute carrier family 2, facilitated glucose transporter member 1 (Homo sapiens) (P11166 whole entry): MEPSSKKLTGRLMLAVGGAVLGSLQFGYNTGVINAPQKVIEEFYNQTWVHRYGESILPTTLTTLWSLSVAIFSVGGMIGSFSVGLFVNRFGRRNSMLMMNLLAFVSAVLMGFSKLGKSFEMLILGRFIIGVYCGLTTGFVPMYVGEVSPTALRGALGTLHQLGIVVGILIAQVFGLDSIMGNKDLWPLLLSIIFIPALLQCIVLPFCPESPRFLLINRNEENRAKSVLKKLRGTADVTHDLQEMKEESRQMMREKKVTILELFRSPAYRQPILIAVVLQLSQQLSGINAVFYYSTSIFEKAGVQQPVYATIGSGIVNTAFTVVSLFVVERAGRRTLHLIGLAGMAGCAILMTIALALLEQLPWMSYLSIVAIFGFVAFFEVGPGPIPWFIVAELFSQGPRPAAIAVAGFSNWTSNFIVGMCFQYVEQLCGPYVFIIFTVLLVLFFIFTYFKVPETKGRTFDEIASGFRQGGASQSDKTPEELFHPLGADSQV

N#Cc1ccc(NC(=O)Nc2ccc3c(c2)CCN(C2CCC2)CC3)cc1
inhibition [1]: 5.18%
inhibition [2]: 4.41%
inhibition [3]: 3.26%

COc1cccc2cc(C(=O)N[C@@H](CC(C)C)C(=O)N[C@H](C=NN3CCOC3=O)CC(C)C)oc12
inhibition [1]: 2.15%
inhibition [2]: 4.14%
inhibition [3]: 1.9%

COc1cc(NC(=O)N2CCc3ccc(OCCN(C(C)C)C(C)C)cc32)cc(C(F)(F)F)c1
inhibition [1]: 1.98%
inhibition [2]: 1.73%
inhibition [3]: 2.06%

Cc1ccc(-c2cc(C(=O)Nc3ccc(S(=O)(=O)N4CCOCC4)cc3)[nH]n2)c(O)c1C
inhibition [1]: 4%
inhibition [2]: 0.56%
inhibition [3]: -1.4%

O=C(NC1CCN(Cc2ccccc2O)C1)c1ccc(Cl)c(Cl)c1 (stereo not given)
inhibition [1]: 0.72%
inhibition [2]: 0.7%
inhibition [3]: -5.99%

C#CCCOc1ccc2ccccc2c1CNCCCCCCNCc1c(OCCC#C)ccc2ccccc12
inhibition [1]: -1.76%
inhibition [2]: 3.36%
inhibition [3]: -0.13%

c1ccc(Oc2ccc(Nc3nncc4ccccc34)cc2)cc1
inhibition [1]: 1.62%
inhibition [2]: 0.25%
inhibition [3]: -4.56%

Cc1cccc2nc(-c3cccc(-c4cccc(C(=O)NCc5nccn5C)c4)c3)[nH]c12
inhibition [1]: 11.5%
inhibition [2]: 10.8%
inhibition [3]: 10.2%

O=C(Cc1n[nH]c(=O)c2ccccc12)Nc1cccc(C(=O)Nc2cccc(C(F)(F)F)c2)c1
inhibition [1]: 3.52%
inhibition [2]: 4.12%
inhibition [3]: 2.16%

CCN(CC)CCCNc1nccc(N(C)c2ccc(NC(=O)Nc3cc(C(F)(F)F)ccc3F)cc2)n1
inhibition [1]: 11.7%
inhibition [2]: 9.93%
inhibition [3]: 11.9%

CN1CCc2ccc(NC(=O)Nc3cccc(C(=O)c4ccccc4)c3)cc2C1
inhibition [1]: 3.19%
inhibition [2]: 2.01%
inhibition [3]: 1.86%

CCCN(CCC)c1nn2c(=O)c(C(=O)N3CCN(Cc4ccccc4)CC3)cnc2s1
inhibition [1]: 1.4%
inhibition [2]: 1.87%
inhibition [3]: 2.14%

COc1ccccc1NC(=O)OC(COc1ccc(N)cc1)CN1CC=C(c2ccccc2)CC1 (stereo not given)
inhibition [1]: 0.46%
inhibition [2]: 0.25%
inhibition [3]: 0.98%

COc1cc2nc(N3CCC(CNC(=O)c4ccc(-c5ccc(C(=O)N(C)C)cc5OCCN(C)C)cc4)CC3)nc(N)c2cc1OC
inhibition [1]: 0.34%
inhibition [2]: 0.98%
inhibition [3]: 0.37%

C=C(C)Cn1cc(C2CCN(CCN3CCC(CNC(=O)c4ccc(-c5ccc(C#N)cc5)cc4)CC3)CC2)c2ccccc21
inhibition [1]: 7.94%
inhibition [2]: 4.28%
inhibition [3]: 5.17%

Cc1ccc(C)c(CN2CCC(CNC(=O)c3cc4ccc5cccnc5c4[nH]3)CC2)c1
inhibition [1]: 0.51%
inhibition [2]: -0.66%
inhibition [3]: -0.23%

CCCOc1ccc(-c2nonc2NC(=O)c2ccccc2OC)cc1OCCC
inhibition [1]: 12%
inhibition [2]: 14.6%
inhibition [3]: 10.7%

CC1CN(c2cnn(Cc3cccc(NC(=O)Nc4ccc(-c5ccccc5)cc4)c3)c(=O)c2Cl)CC(C)N1 (stereo not given)
inhibition [1]: 8.54%
inhibition [2]: 5.56%
inhibition [3]: 7.15%

c1ccc(C2CCN(Cc3ccc(-c4c[nH]c5nc(NC6CCCC6)ncc45)cc3)CC2)cc1
inhibition [1]: 2.79%
inhibition [2]: 2.07%
inhibition [3]: 1.65%

COc1ccc2c(c1)CCN(CCN1CCC(CNC(=O)c3ccc(-c4ccc(C#N)cc4)cc3)CC1)C2
inhibition [1]: -0.11%
inhibition [2]: 1.19%
inhibition [3]: 2.22%

CCCCCCOc1ccc2ccccc2c1CNCCCCCCNCc1c(OCCCCCC)ccc2ccccc12
inhibition [1]: 16.8%
inhibition [2]: 21.5%
inhibition [3]: 7.86%

NCCCOc1cnc(-c2ccccc2)c2nc(-c3nonc3N)n(CCc3ccccc3)c12
inhibition [1]: 4.6%
inhibition [2]: 2%
inhibition [3]: 1.33%

O=C(NC1CCN(Cc2ccccc2)CC1)c1ccc(CNC2CCN(Cc3ccccc3)CC2)cc1
inhibition [1]: 4.84%
inhibition [2]: 3.94%
inhibition [3]: 4.42%

CC1(C)NC(N)=NC(=N)N1OCCCOc1ccc(N)cc1
inhibition [1]: -1.98%
inhibition [2]: -0.16%
inhibition [3]: -1.26%

CCOC(=O)c1cnc2c(C(F)(F)F)cccc2c1Nc1ccc(O)cc1
inhibition [1]: 10.8%
inhibition [2]: 8.44%
inhibition [3]: 9.59%

COc1ccc2nccc([C@@H](O)CN3CCC(NCc4cc5oc(=O)[nH]c5cc4Cl)CC3)c2c1
inhibition [1]: -1.1%
inhibition [2]: -1.56%
inhibition [3]: -0.82%

COc1cc2c(cc1C(F)(F)F)N(C(=O)Nc1cc(Br)cc(-c3cccnc3)c1)CC2
inhibition [1]: 8.34%
inhibition [2]: 6.53%
inhibition [3]: 6.18%

Cc1nc2ccc3ccc(CNc4ccc5c(c4)CN([C@@H](CCC(=O)O)C(=O)O)C5=O)cc3c2c(=O)[nH]1
inhibition [1]: 1.71%
inhibition [2]: -0.99%
inhibition [3]: -1.52%

COc1ccc(CNCc2ccc(-c3ccc(CNCCc4ccccc4)cn3)cc2)cn1
inhibition [1]: 0.68%
inhibition [2]: -0.51%
inhibition [3]: 1.46%

Cc1cc(-c2ccc3occ(CCN)c3c2)cnc1N
inhibition [1]: 1.36%
inhibition [2]: 0.86%
inhibition [3]: 1.13%

Fc1ccc2[nH]ccc(=NN=Cc3ccccc3Cl)c2c1
inhibition [1]: -0.64%
inhibition [2]: 0.73%
inhibition [3]: 1.87%

O=C(Nc1cccc(-c2ccc(-c3nc4cc(F)ccc4[nH]3)cc2)c1)c1csnn1
inhibition [1]: 12.4%
inhibition [2]: 11.9%
inhibition [3]: 11.1%

O=C(NCCCNc1ccnc2cc(Cl)ccc12)c1ccccc1F
inhibition [1]: 4.12%
inhibition [2]: 3.35%
inhibition [3]: 4.23%

COc1cccc(CCNc2nc(NCc3ccccc3)c3cc(OC)c(OC)cc3n2)c1
inhibition [1]: 7.51%
inhibition [2]: 5.93%
inhibition [3]: 1.86%

Cc1ccc(NC(=O)NC2CCN(CCCCCNC(=O)/C=C/c3ccc(Cl)c(Cl)c3)CC2)cc1
inhibition [1]: 0.42%
inhibition [2]: 1.16%
inhibition [3]: -5.98%

COc1ccc2nccc([C@@H](O)CN3CCC(NCc4nc5cc(F)c(F)cc5[nH]4)CC3)c2c1
inhibition [1]: 0.88%
inhibition [2]: 2.26%
inhibition [3]: -0.99%

O=[N+]([O-])c1ccc(Oc2ccccc2CNCC2CCN(CC3CCCCC3)CC2)cc1
inhibition [1]: 13.6%
inhibition [2]: 15.7%
inhibition [3]: 7.15%

Cc1cc(N(C)C2CCN(C)C2)nc(Nc2ccc(Cl)cc2)n1 (stereo not given)
inhibition [1]: 7.55%
inhibition [2]: 8.61%
inhibition [3]: 4.14%

CCOC(=O)c1c(NC(=O)c2ccccc2)sc2c(O)c(CNC3CCCCC3)ccc12
inhibition [1]: -1.14%
inhibition [2]: -0.58%
inhibition [3]: -0.44%

COc1ccc(F)cc1-c1ccccc1CNC(=O)c1cnn(-c2ccc([N+](=O)[O-])cc2)c1C(F)(F)F
inhibition [1]: 2.16%
inhibition [2]: 2.84%
inhibition [3]: 4.07%

O=C(NCCc1cccc(Cl)c1Cl)c1ccc(N2CCN(c3ccncc3)CC2)nc1
inhibition [1]: 38.6%
inhibition [2]: 16.9%
inhibition [3]: 21.8%

CCc1c(C)c(C#N)c2nc3ccccc3n2c1NCc1ccco1
inhibition [1]: 4.43%
inhibition [2]: 4.23%
inhibition [3]: 2.13%

Cc1[nH]c(C)c(-c2ccc(OCc3ccc(F)cc3)nc2)c(=O)c1Br
inhibition [1]: 2.71%
inhibition [2]: 2.42%
inhibition [3]: 0.74%

O=C1CCCN1CCCNCc1cccc(-c2cccc(-c3nc4cc(F)ccc4[nH]3)c2)c1
inhibition [1]: 0.85%
inhibition [2]: 1.31%
inhibition [3]: 0.04%

Nc1nc(N)c2c(Sc3ccccc3)cccc2n1
inhibition [1]: 3.38%
inhibition [2]: 3.48%
inhibition [3]: 2.7%

COc1ccc(CC(=O)Nc2ccc(Nc3nc(C)cc(N(C)C)n3)cc2)cc1
inhibition [1]: 10.3%
inhibition [2]: 17.7%
inhibition [3]: 1.53%

OC(CNCc1cccc(Oc2ccc(Cl)cc2)c1)c1cccc(C(F)(F)F)c1 (stereo not given)
inhibition [1]: 1.7%
inhibition [2]: 1.81%
inhibition [3]: -0.71%

Cc1ccc(CN2CCCN(Cc3ccc(C(=O)Nc4ccc(Cl)cc4)cc3)CC2)s1
inhibition [1]: 2.49%
inhibition [2]: 2.74%
inhibition [3]: 0.05%

O=C(Nc1ccc(OC2CCN(Cc3ccc(F)cc3)C2)c(Cl)c1)c1cccs1 (stereo not given)
inhibition [1]: 2.66%
inhibition [2]: 2.25%
inhibition [3]: 0.55%

CC(C)c1cc(Oc2c(I)cc(CCNCc3ccccc3)cc2I)ccc1O
inhibition [1]: 0.46%
inhibition [2]: 1.39%
inhibition [3]: 0.47%
